Bioassay records from PubChem BioAssay.
IL1B secr inh: qHTS for Inhibitors of Inflammasome Signaling: IL-1-beta AlphaLISA Primary Screen; THP-1 LPS/ATP IL-1B secretion, AlphaLISA, 16 h; active compounds read low; activity change, % at 57.5 µM; 360,000 compounds, 4.7% hits; in the data active means activity change below about -50%; inconclusive means mostly about -30% to -49%
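Secreted IL-1B measured by AlphaLISA bead assay after 16 h compound exposure of THP-1 cells; compounds (final up to 57.5 uM) added 1 h before LPS (250 ng/mL) and ATP (1.25 mM) stimulation; lower signal means less secretion.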
KB-3-1 tox: qHTS assay for MDR1-selective chemotherapeutics: Primary screen using the parental adenocarcinoma cell KB-3-1; KB-3-1 viability, CellTiter-Glo ATP luminescence, 72 h; Potency, µM (series often up to 46.1 µM), hits mostly cytotoxic; 400,000 compounds, 1.4% hits; AID 1347075, 2019; further: potency means the concentration at half of the fitted maximal effect; nearly all actives have a fitted effect of over 60% in size
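Screening of KB-3-1 cells (DMEM, 10% FBS, phenol-red free) ran from lowest to highest compound concentration; after 72 h at 37 °C viability was read luminescently and curves fitted.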
HT1080NT lethal: qHTS for induction of synthetic lethality in tumor cells producing 2HG: qHTS for the HT-1080-NT fibrosarcoma cell line; Potency, µM (doses to about 46.1 µM), without a hit: at the top dose activity, negative = less viability, usual class: cytotoxic; 360,000 compounds, 1.6% hits; AID 686970, 2013; HT-1080-NT fibrosarcoma viability, CellTiter-Glo ATP luminescence, 48 h;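 further: NT is the 2HG producing partner of a matched IDH1 knockdown line; potency means the concentration at half of the fitted maximal effect; 0% = DMSO-treated cells and -100% = media-only wells without cells; nearly all actives have a fitted effect of over 55% in size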
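Compounds were tested in concentration-response format on HT-1080-NT cells for 48 hours at 37 degrees C. Cell viability came from CellTiter-Glo luminescence; curves were classified by r2, response magnitude and activity.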
HT1080 IDH1KD tx: qHTS for induction of synthetic lethality in tumor cells producing 2HG: qHTS for the HT-1080-IDH1KD cell line; 360,000 compounds, 2% hits; HT-1080 IDH1 knockdown viability, ATP luminescence, 48 h; Potency, µM (series often up to 46.1 µM), for the others: at the top dose activity, negative = toxicity, usual class: cytotoxic;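 further: potency means the concentration at half of the fitted maximal effect; 0% = DMSO wells and -100% = cell-free medium wells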
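Using the IDH1-knockdown HT-1080 line run in the same batch and compound series as the NT line, viability after 48 h at 37 °C was determined by CellTiter-Glo luminescence and expressed as % activity.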
KB-V1 MDR tox: qHTS assay for MDR1-selective chemotherapeutics: Primary screen using the drug-selected MDR subline cells KB-V1; KB-V1 MDR cells viability, CellTiter-Glo, 72 h; Potency, µM (series often up to 46.1 µM), most hits filed as cytotoxic; 400,000 compounds, 3.4% hits; AID 1347076, 2019; further: potency means the concentration at half of the fitted maximal effect; nearly all actives have a fitted effect of over 60% in size
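Drug-selected KB-V1 cells, grown in DMEM lacking phenol red with 10% FBS, receive compound titrations; after three days at 37 degrees C, surviving cell ATP is quantified by CellTiter-Glo luminescence and responses normalized and curve-fitted.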
Active calls of the source: *; i = inactive; ? = inconclusive; · = no result given. Sampled rows, rich in hits. Any-hit rate of the full collection: about 8.8%. Unless noted, the call rests on the fitted dose curve; in most records, active means well fitted curve in the direction sought with a large enough effect; inconclusive means small, poorly fitted or top-dose-only effect, or another doubt; inactive means no such curve, though single readings can be large; an effect the other way counts as inactive or inconclusive. Unless noted, on the % scale 0 is the no-effect control and ±100 the full control effect.

SMILES | IL1B secr inh | KB-3-1 tox | HT1080NT lethal | HT1080 IDH1KD tx | KB-V1 MDR tox
Cc1ccc([N+](=O)[O-])c2cccnc12 | 15 | i | 6% | 12% | i
O=C(N/N=C/C(Cl)=C/c1ccc([N+](=O)[O-])cc1)C(=O)Nc1ccc(C(=O)O)cc1 | -52* | i | 1% | 7% | i
COc1cc(C(=O)N2CCCC(c3nc(-c4cccs4)no3)C2)cc(OC)c1OC (stereo not drawn) | 15 | i | -3% | -20% | i
COc1ccccc1OCCn1cc(/C=C(\C#N)C(=O)NCc2ccco2)c2ccccc21 | 0 | i | -2% | -2% | 3.7µM*
Cc1ccc(S(=O)(=O)N2CCC(C(=O)OC(C)C(=O)N3CCOCC3)CC2)cc1 (stereo not drawn) | 26 | i | 3% | 1% | i
CC(=O)c1c(C)[nH]c(C(=O)OCc2nnc(-c3ccc([N+](=O)[O-])cc3)o2)c1C | 45 | i | 23µM* | ? | i
CCOC(=O)c1ccc(NC(=S)N2CCSC2c2ccc(Cl)cc2)cc1 (stereo not drawn) | 19 | i | -9% | -23% | ?
COc1c(C)cc(C(O)c2ncc(-c3ccc(C(F)(F)F)cc3)[nH]2)cc1C (stereo not drawn) | 18 | i | ? | 16µM* | i
CC(=O)c1ccc(OCCCN2CCCCC2)cc1 | 24 | i | 0% | 6% | ?
Cc1ccc(Nc2c(-c3ccc(C)s3)nc3cccc(C)n23)cc1 | · | · | -18% | -20% | ·
COc1ccc(-c2ccc3c(c2)S(=O)(=O)c2cccc(C(=O)NC[C@@H]4CCCO4)c2C3=O)cc1OC | 4 | i | 2% | -15% | i
COC(=O)N/N=C/c1cc(Cl)cc(Cl)c1OCc1ccc(F)cc1 | -5 | i | -5% | 7% | 23µM*
COC(=O)c1ccc(C(=O)OC)c(NC(=O)CN(c2ccccc2)S(=O)(=O)N(C)C)c1 | 22 | i | -2% | 8% | i
Cc1ccc(OCCN2CCN(c3nc(NCc4ccco4)c4ccccc4n3)CC2)cc1 | -60* | ? | -12% | -14% | 16µM*
COc1ccc(-c2cn3cc(C)ccc3n2)cc1OC | -14 | i | -9% | -9% | 6.5µM*
S=C(NCCCCN(Cc1ccc(Cl)cc1)c1ccc(Br)cn1)NCCCc1cnc[nH]1 | · | ? | · | · | i
CCOC(=O)C1=NOC2(C1)C(=O)Nc1ccc(OC)cc12 (stereo not drawn) | -19 | i | 14% | 2% | ?
O=c1nc2s/c(=C\c3ccc(-c4ccccc4[N+](=O)[O-])o3)c(=O)n2nc1-c1ccccc1 | 13 | i | -6% | 0% | i
CCOC(=O)C1=C(C)N(C)C(=O)NC1c1cccc([N+](=O)[O-])c1 (stereo not drawn) | -3 | i | 12% | -1% | i
O=S(=O)(c1ccc2ncsc2c1)N1CCN(c2nc(-c3cccs3)nc3ccccc23)CC1 | · | · | 16% | 18% | ·
Cc1sc(N/N=C/c2cccnc2)nc1-c1ccccc1 | ? | ? | -15% | ? | 12µM*
CC(NC(N)=O)C(=O)Nc1ccc(Cl)c(S(=O)(=O)Nc2ccc(Br)cc2)c1 (stereo not drawn) | 8 | i | 3% | -22% | i
O=C(Nc1ccc2nc(-c3ccco3)c(-c3ccco3)nc2c1)N1CCN(c2ccccn2)CC1 | -57* | i | 1% | -19% | ?
Clc1ccc2nc(-c3ccc(Cl)nc3)[nH]c2c1 | -68* | i | -16% | -29% | ?
COc1ccc(Cl)cc1-c1nc(-c2ccc(NC(=O)c3ccncc3)cc2)no1 | 12 | i | ? | 10% | i
SMILES | IL1B secr inh | KB-3-1 tox | HT1080NT lethal | HT1080 IDH1KD tx | KB-V1 MDR tox
CN(C)c1cc(N/N=C\c2ccccc2)nc(N(C)C)n1 | -96* | i | -16% | -21% | ?
Cc1cc(/C=C2/NC(=O)N(c3ccccc3)C2=O)c(C)n1-c1cccnc1 | -83* | i | -2% | -9% | ?
O=C(NCc1ccco1)c1ccc(CS(=O)Cc2ccc(Cl)cc2)o1 (stereo not drawn) | -18 | i | -4% | -2% | i
COc1ccc(COCC(O)CN2CCC(CN3C(=O)c4cccc5cccc(c45)C3=O)CC2)cc1OC (stereo not drawn) | -88* | i | ? | ? | ?
COc1cc(/C=N/NC(N)=O)cc(Br)c1OCc1ccc(C)cc1 | 7 | i | -3% | 0% | i
O=C(Nc1cc(Cl)ccc1-n1cncn1)c1cc(F)c(F)c(F)c1F | -93* | i | 1% | -1% | i
Cc1c(C(=O)N/N=C/c2ccccc2)[nH]c2ccc(Cl)cc12 | 29 | ? | 18µM* | 15µM* | i
CCOc1ccc(CCNC(=O)C2CCN(Cc3nc(-c4ccccc4C)oc3C)CC2)cc1OCC | · | i | · | · | i
COCCN1C(=O)CCC1(C)C(=O)NC1CCCC1 (stereo not drawn) | 3 | i | 16% | 20% | i
COc1ccc(/C=N/Nc2nccnc2Cl)cc1 | -25 | i | 10µM* | 11µM* | i
O=c1cc(CCl)nc(Cc2c(Cl)cccc2Cl)[nH]1 | -23 | ? | 23µM* | 26µM* | ?
O=C(N/N=C/c1ccccc1)c1ccc(CN2C(=O)c3cccc4cccc2c34)cc1 | 17 | i | 21µM* | ? | i
Cc1ccc(NC(=S)Nc2ccc(OC(F)F)c(Cl)c2)cc1Cl | -92* | 21µM* | 6% | 27% | 21µM*
Cc1ccccc1NC(=O)CCc1c(C)nc2c(c1C)c(=O)n(C)c(=O)n2C | · | i | · | · | i
COC(=O)c1cc(C)sc1NC(=O)C1CC(=O)NN1Cc1ccccc1 (stereo not drawn) | 10 | i | -5% | -4% | i
O=C1C=C(OCCF)CC(c2cccc([N+](=O)[O-])c2)O1 (stereo not drawn) | 6 | i | 1% | -3% | i
NC(=S)N/N=C/c1ccc2cccc(OCc3ccccc3)c2n1 | -7 | i | -18% | -10% | i
CCOC(=O)N/N=C/c1cn(CCCOc2ccc(C)cc2)c2ccccc12 | -12 | ? | 1% | -7% | 21µM*
CN(C(=O)COC(=O)c1ccc(-c2ccc(O)cc2)cc1)C1CCS(=O)(=O)C1 (stereo not drawn) | 1 | i | 6.5µM* | 18µM* | i
Cc1cccc(S(=O)Cc2ccc(C(=O)NC3CCN(Cc4ccccc4)CC3)o2)c1 (stereo not drawn) | -29 | i | -1% | 2% | i
OC(CNCCCCNCC(O)C(F)(F)F)C(F)(F)F (stereo not drawn) | -6 | i | 6% | 11% | i
